From PubChem BioAssay AID995 (National Center for Advancing Translational Sciences (NCATS), 2007)
Screen size: about 72,000 compounds; about 710 (0.99%) were called active. Not shown: some 7% with an inconclusive outcome. Shown is part of a subset that was picked to be rich in actives. A number with no mark means an inactive call. The call rests on the fitted dose curve; in most records, active means well fitted inhibition curve with a large enough effect; inconclusive means small, poorly fitted or top-dose-only effect; inactive means no such curve, though single readings can be large or run the other way.

Experiment: qHTS Assay for Inhibitors of the ERK Signaling Pathway using a Homogeneous Screening Assay; further: nearly all actives have a fitted effect of over 55% in size
Conditions: HEK293-V1b, vasopressin-stimulated pERK AlphaScreen; series mostly up to 57.5 µM; activity, negative = inhibition: at the top concentration
Text: qHTS Assay for Inhibitors of the ERK Signaling Pathway using a Homogeneous Screening Assay; further: nearly all actives have a fitted effect of over 55% in size
NIH Chemical Genomics Center [NCGC]
NIH Molecular Libraries Screening Centers Network [MLSCN]
Assay Submitter (PI): Dr. Wei Zheng, NCGC/NIH
The Ras/extracellular-signal-regulated kinase (ERK) mitogen activated protein (MAP) kinase signaling pathway (ERK1/2 cascade) plays is a key role in transmitting signals from the cell surface to the nucleus (Nishida and Gotoh 1993; Chang and Karin, 2001). The cascade is initiated by the small G-protein Ras, which recruits Raf […], where activation occurs. Alternatively, this pathway can be activated by elevating intracellular cAMP.
Activation of the ERK pathway is essential in increased cell division and cell survival. Sustained and constitutive activation of the ERK pathway, however, has been linked to uncontrolled cell proliferation, increased cell survival, and tumor progression. Thus, the ERK has been as an attractive target for cancer chemotherapy in the past few years (Sebolt-Leopold and Herrera, 2004). Given its physiological and pathological importance, assessment of ERK phosphorylation has been broadly performed in both basic research and drug discovery. Most assays for the measurement of ERK phosphorylation use the antibody-based detection methods, such as western blot and ELISA. These assays require multiple reagent additions with cell wash steps and are not suitable for high throughout screening.
The current cell-based ERK phosphorylation assay was performed using AlphaScreen platform. AlphaScreen is a two bead-based proximity-dependent chemical energy transfer luminescent assay platform. The assay reagents (ERK SureFire(TM) kit) were supplied from TGR BioSciences (Australia). In the presence of specific antibodies, phosphorylated ERK will bring "donor" and "acceptor" beads to a proximity range (<200 nm), and subsequently lead a chemical luminescent reaction upon exciting donor beads with 680 nm laser. To exclude the assay-related false positives, we used a biotinylated rabbit IgG to perform counter-screen. The biotinylated antibody mimics the phosphorylated ERK1/2 for bringing streptavidin coated beads and protein-A coated beads to a proximity range for the AlphaScreen detection.
NCGC Assay Protocol Summary:
HEK293 cells stably expressing type-1 vasopressin receptor (V1b) were maintained in DMEM medium (Invitrogen, Carlsbad, CA) at 37C under a humidified atmosphere containing 5% CO2 and 95% air. The medium contained 10% FBS, 2 mM L-glutamine, non-essential amino acid, pyruvate and 50 U/ml penicillin and 50 ug/ml streptomycin (Invitrogen). The aliquots of frozen cells were stored at -135C and used for the compound screening. All compounds were screened as titrations from 0.6 nM to 46 uM final concentration. Vasopressin was used to stimulate the ERK phosphorylation pathway. The ERK phosphorylation in cells was determined using an AlphaScreen assay kit provided by PerkinElmer. Data were normalized to the controls for basal activity (DMSO only) and 100% activation (25 nM vasopressin). AC50 values were determined from concentration-response data modeled with the standard Hill equation.
(1) Seed 4 ul/well of resuspended frozen HEK293 cells containing 2000 cells in white 1536-well plates for overnight with 1% FBS at 37C under a humidified atmosphere containing 5% CO2 and 95% air.
(2) Add 23 nL compounds in DMSO solution. The final titration was 0.6 nM to 46 uM.
(3) Incubate at 37C for 30 min.
(4) Dispense 0.5uL vasopressin (25 nM in final)
(5) Incubate at 37C for 5 min.
(6) Dispense 0.5uL of 1:2 diluted 5x lysis buffer.
(7) Incubate at 37C for 10 min.
(8) Dispense 1.5uL of mixture of activation buffer and reaction buffer with AlphaScreen beads (streptavidin donor beads and protein-A acceptor beads, 10 ng/well for each).
(9) Incubate at room temperature for 5 hr.
(10) Detect the assay plate in an EnVision plate reader (PerkinElmer) using the AlphaScreen detection mode.
[…]
On the % scale 0 is the no-effect control and ±100 the full control effect; potency means the concentration at half of the fitted maximal effect.

Row | SMILES | activity, negative = inhibition | Potency
1 | COC(=O)C1=C(C)NC2=C(C(=O)c3ccccc32)C1c1ccc(-c2ccc(C(=O)O)cc2)o1 (stereo unspecified) |  | 25.1 µM (active)
2 | COc1c(C(C)C)oc2cc3oc(=O)ccc3cc12 | 29.4% | 
3 | O=C(NCc1cccs1)c1ccc2c(c1)ncn2C1CCCC1 | -13.8% | 
4 | O=C(NCCN1CCOCC1)c1c(F)c(F)c(F)c(F)c1F | -4.02% | 
5 | Oc1ccc2c(c1)OCC1c3cc4c(cc3OC21)OCO4 (stereo unspecified) | 3.05% | 
6 | CC(C)CO | 7.21% | 
7 | c1ccc(COc2nsnc2N2CCOCC2)cc1 |  | 25.1 µM (active)
8 | C[C@@H](N)[C@@H](C)Cc1ccccc1 | -2.1% [at 11.5 µM] | 
9 | CC(C)C1=CC2=CC[C@@H]3[C@](C)(CO)CCC[C@]3(C)C2CC1 (stereo partly specified) | 17.2% | 
10 | CC(=O)OCC(=O)C1CCC2C3CCC4=CC(=O)CC[C@@]4(C)C3CC[C@]12C (stereo partly specified) | -26.6% | 
11 | O=C(O)COc1nsnc1N1CCOCC1 | -7.11% | 
12 | CO[C@H]1COC(=O)C/C=C\[C@H](C)COC(=O)[C@@H](OCc2ccccc2)/C=C\[C@@H]1C | 0.999% [at 11.5 µM] | 
13 | CCCCCn1c(SCCC(C)C)nc2c1c(=O)[nH]c(=O)n2C | -28.8% | 
14 | O=C(OCC(COC(=O)c1ccccc1)(COC(=O)c1ccccc1)COC(=O)c1ccccc1)c1ccccc1 | 34.7% | 
15 | CC1(C)OC2CO[C@]3(COS(N)(=O)=O)OC(C)(C)OC3C2O1 (stereo partly specified) | 4.56% | 
16 | CN1CC(=O)N=C1N | 8.99% | 
17 | FC(F)(F)c1ccccc1-c1cc(NCc2ccccc2)ncn1 | -10.7% | 
18 | C/C=C(/C)C(=O)OC1Cc2c(ccc3ccc(=O)oc23)OC1(C)C (stereo unspecified) | 4.83% | 
19 | COC(=O)[C@@H]1C[C@@]2(O)[C@H](O)[C@H](O)[C@H](O)C[C@H]2N1CC1CCCCC1 | 15.9% | 
20 | Cc1oc2nc(SCC(=O)NCc3cccnc3)nc(N)c2c1C | -19.1% | 
21 | O=C(c1ccco1)N1CCN(C(=O)C2CC(c3ccc(Cl)c(Cl)c3)=NO2)CC1 (stereo unspecified) |  | 20 µM (active)

Row | SMILES | activity, negative = inhibition | Potency
22 | CC(C)[C@H]1CC[C@@H](C)C[C@H]1O | 18.6% | 
23 | O=C1c2ccccc2C(Nc2ccc3c(c2)OCCO3)N1Cc1ccco1 (stereo unspecified) |  | 25.1 µM (active)
24 | C=C1C([C@@]2(C)C(OC(C)=O)CC(=O)O[C@@](C)(COC(C)=O)C2CC(=O)OC)C(OC=O)C(OC(=O)C(O)C(C)CC)[C@]2(C)C(c3ccoc3)CC(=O)C12O (stereo partly specified) | 22.9% | 
25 | COC(=O)[C@@H]1C[C@@]2(O)[C@@H](O)[C@@H](O)[C@@H](O)C[C@H]2N1Cc1ccc(C)s1 | -22.8% | 
26 | Cc1c(S(=O)(=O)O)oc2c1C(=O)C(=O)c1c-2ccc2c1CCCC2(C)C | -6.22% | 
27 | COc1ccccc1-c1nnc(SCC(=O)N2CC(C)CC(C)C2)o1 (stereo unspecified) | 14.3% | 
28 | CCC[C@@H]1C[C@@]1(CCC)C(NC(=O)c1ccc(-c2ccccc2)cc1)c1cccc(Cl)c1 (stereo partly specified) | -2.63% | 
29 | CC(C)=CCC/C(C)=C/CO/N=C1/C[C@@H](O)[C@@H](O)[C@@H]2[C@@H]3C(=O)N(C(C)(C)C)C(=O)[C@H]3CC[C@H]12 | 7.53% [at 11.5 µM] | 
30 | COc1ccccc1OCCNCC(O)COc1cccc2[nH]c3ccccc3c12 (stereo unspecified) | -2.44% | 
31 | COc1ccc(C2CC(=O)c3c(O)cc(OC4OC(COC5OC(C)C(O)C(O)C5O)C(O)C(O)C4O)cc3O2)cc1O (stereo unspecified) | 25% | 
32 | CC1(C)C=CC(=O)[C@]2(C)C1CC(=O)[C@]1(C)C2CC[C@@]2(C)C(c3ccoc3)OC(=O)C3OC321 (stereo partly specified) | -1.1% | 
33 | O=C(c1cc(C(F)(F)F)cc(C(F)(F)F)c1)N1CCC[C@@]2(CCN(c3ccccn3)C2)C1 | -25.8% | 
34 | COc1cc(-c2nn3c(-c4cccc(C)c4)nnc3s2)cc(OC)c1OC |  | inactive
35 | CCn1c(SCC(=O)Nc2nc3ccc(OC)cc3s2)nnc1-c1ccoc1C |  | inactive
36 | O=C(c1csnn1)N1CCC2(CCN(Cc3nccs3)CC2)CC1 | 10.9% | 
37 | c1nc(COc2nsnc2N2CCOCC2)cs1 | -25.1% | 
38 | Cc1ccnc(SCCn2c(Br)nc3c2c(=O)[nH]c(=O)n3C)n1 | -5.19% | 
39 | Clc1ccc(C=Nc2ccc3c(c2)Cc2ccccc2-3)c(Cl)c1 | 9.67% [at 11.5 µM] | 
40 | CCC1=C(OC(=O)N(CC)CC)N2C(=O)OC(=NCCc3c[nH]c4ccccc34)[C@]2(C)[C@H]2C1=CC[C@H]1C(=O)N(CC)C(=O)[C@H]12 | -0.77% | 
41 | COc1ccc(C[C@H](N)C(=O)N[C@@H]2[C@H](O)[C@H](n3cnc4c(N(C)C)ncnc43)O[C@@H]2CO)cc1 | 18.5% [at 25.7 µM] | 
42 | O=C(c1cnccn1)N1CCC2(CCCN(Cc3ccccc3)C2)CC1 | -10.5% | 

Row | SMILES | activity, negative = inhibition | Potency
43 | Cn1nnnc1SCC(=O)N1CCN(Cc2ccccc2)CC1 |  | 31.6 µM (active)
44 | COc1ccccc1-c1nnc(SCC(=O)Nc2cc(C)on2)o1 | -0.126% | 
45 | Cc1nc2cnc(N3CCNCC3)nc2n(CCc2ccccc2)c1=O | -26.2% | 
46 | COC(=O)[C@@H]1C[C@@]2(O)[C@H](O)[C@H](O)[C@H](O)C[C@H]2N1Cc1ccc(C)s1 | 19.5% | 
47 | COC(=O)[C@H]1C[C@@H]1[C@H](NC(=O)Oc1ccc(F)cc1)c1ccccc1 | -2.42% | 
48 | O=C(NCCCN1CCN(C2CCCCC2)CC1)Nc1ccccc1C(F)(F)F | -2.46% | 
49 | O=C1OC(C(O)CO)C(O)=C1O (stereo unspecified) | 2.19% | 
50 | CC1=C(C(=O)OCc2ccccc2)C(c2ccc(C(F)(F)F)cc2)NC(=O)N1CCCCCC(=O)O (stereo unspecified) | 16.5% | 
51 | COC(=O)[C@@]1(Cc2ccc(OC)cc2)[C@H]2c3cc(C(=O)N4CCCC4)n(Cc4ccc(OC(F)(F)F)cc4)c3C[C@H]2CN1C(=O)c1ccccc1 | 3.07% | 
52 | Nc1nc2[nH]c(=O)c(=O)[nH]c2c(=O)[nH]1 | -3.19% | 
53 | Nc1nc2c(nc(Cl)n2C2OC(CO)C(O)C2O)c(=O)[nH]1 (stereo unspecified) | -5.51% | 
54 | Cc1ccc(NC(=O)c2cccc(N(C)C)c2)cc1NC(=O)c1ccc(O)cc1 | -23% | 
55 | O=C(O)c1c(Br)c(Br)c(Br)c(Br)c1C1c2ccc(O)cc2Oc2cc(O)ccc21 | -24.2% [at 11.5 µM] | 
56 | Cc1ccccc1NC(=O)CNc1ccccc1N1CCCCC1 | -6.19% | 
57 | Cn1cccc1C(=O)N1CCC2(CC1)CN(c1cccc(-c3ccccc3)c1)C2 | -29.8% | 
58 | C/C(=C\C(=O)c1ccccc1)Nc1cccc(O)c1 |  | 7.94 µM (active)
59 | CC1C(O)CC2C(C(=O)O)=CO[C@@H](O[C@H]3OC(CO)C(O)C(O)C3O)C21 (stereo partly specified) | -6.74% | 
60 | Cc1ccc(-c2nn(CC(C)(C)C)c3ncnc(N)c23)cc1 |  | 7.94 µM (active)
61 | COc1ccc(-c2nc(SCC(=O)N3CCOCC3)n[nH]2)cc1 | -13.4% | 
